From PubChem BioAssay (Tox21)
Several values for one entry are separate records, joined by “and”; a condition that tells them apart may be missing. Identical values can stand only once. Records with an inconclusive call do not appear. A structure can be active in one record and inactive in another. Activity calls are given as the source filed them. Unless noted, calls come from the whole dose curve; as a rule, active = well fitted curve in the direction sought with a large enough effect in the repeat runs; inconclusive = weak or mixed curves; inactive = no such curve, though single readings can be large; an effect the other way counts as inactive or inconclusive.

How the values were obtained:
[1] = A CellTox Green Cytotoxicity Assay to monitor cytotoxicity in HEK293 cells - 32 hour (AID 1224881); note: nearly all actives have a fitted effect of over 40% in size; note: potency is the fitted concentration of half-maximal effect
Method in brief: (§1)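 Cells (HEK293, 600/well) and dye reagent are dispensed together. After 5 h at 37 C, 23 nL compound is pinned in. Plates stay at 37 C for 40 h with fluorescence read at 0h, 8h, 16h, 24h, 32h and 40h.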

[2] = A CellTox Green Cytotoxicity Assay to monitor cytotoxicity in HepG2 cells - 32 hour (AID 1224883); note: nearly all actives have a fitted effect of over 50% in size; note: potency is the fitted concentration of half-maximal effect
Method in brief: (§2)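 Cells and non-lytic dye reagent are dispensed together (600 HepG2 cells/well) and incubated 5 h before DMSO compound transfer. Kinetic fluorescence is then recorded in the same wells during 40 h at 37 C.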

[3] = A CellTox Green Cytotoxicity Assay to monitor cytotoxicity in HEK293 cells - 8 hour (AID 1224884); note: nearly all actives have a fitted effect of over 35% in size; note: potency is the fitted concentration of half-maximal effect
Method in brief: as §1

[4] = qHTS RealTime-Glo MT Cell Viability Assay in HepG2 cells - 16 hour (AID 1224885); note: nearly all actives have a fitted effect of over 50% in size; note: potency is the fitted concentration of half-maximal effect
Method in brief: (§3)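 Real-time, nonlytic viability: 600 HepG2 cells/well mixed with NanoLuc enzyme plus prosubstrate; 5 h settle, compound (DMSO) added by pintool; luminescence monitored over 40 h at 37 C.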

[5] = qHTS RealTime-Glo MT Cell Viability Assay in HEK293 cells - 24 hour (AID 1224886); note: nearly all actives have a fitted effect of over 50% in size; note: potency is the fitted concentration of half-maximal effect
Method in brief: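 Cells + reagent dispensed (600 cells/well, HEK293) → 5 h at 37 C/5% CO2 → 23 nL compound in DMSO pinned → 40 h at 37 C → luminescence read at 0, 8, 16, 24, 32, 40 h.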

[6] = qHTS RealTime-Glo MT Cell Viability Assay in HEK293 cells - 8 hour (AID 1224887); note: nearly all actives have a fitted effect of over 50% in size; note: potency is the fitted concentration of half-maximal effect
Method in brief: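 Real-time viability in HEK293: signal arises when living cells convert a prosubstrate for NanoLuc in the medium, so luminescence tracks viable cell number. Compound (23 nL, DMSO) added 5 h post-seeding; kinetic reads at 0–40 h, 37 C.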

[7] = A CellTox Green Cytotoxicity Assay to monitor cytotoxicity in HEK293 cells - 16 hour (AID 1224888); note: nearly all actives have a fitted effect of over 35% in size; note: potency is the fitted concentration of half-maximal effect
Method in brief: as §1

[8] = qHTS RealTime-Glo MT Cell Viability Assay in HepG2 cells - 0 hour (AID 1224889); note: nearly all actives have a fitted effect of over 50% in size
Method in brief: as §3

[9] = A CellTox Green Cytotoxicity Assay to monitor cytotoxicity in HepG2 cells - 8 hour (AID 1224890); note: nearly all actives have a fitted effect of over 45% in size; note: potency is the fitted concentration of half-maximal effect
Method in brief: as §2

[10] = qHTS assay to identify small molecule antagonists of the estrogen receptor alpha (ER-alpha) signaling pathway using the BG1 cell line in the presence of 0.1 nM 17-beta-estradiol - cell viability counter screen (AID 1259241); note: nearly all actives have a fitted effect of over 40% in size; note: potency is the fitted concentration of half-maximal effect
Method in brief: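 Following 5 days in phenol red-free medium with charcoal-stripped serum, VM7Luc4E2 cells received test compounds alongside 0.1 nM 17beta-estradiol (final) at 37C for 22 hr. Live cells were then quantified via protease-substrate fluorescence.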

[11] = qHTS assay to identify small molecule antagonists of the androgen receptor (AR) signaling pathway using the MDA cell line in the presence of 0.5 nM R1881 - cell viability counter screen (AID 1259242); note: nearly all actives have a fitted effect of over 45% in size; note: potency is the fitted concentration of half-maximal effect
Method in brief: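 Steps: plate MDA-kb2 cells, rest 5 hr at 37C without CO2; pin in compounds in DMSO; add R1881 to 0.5 nM final; incubate 16 hr; add CellTiter-Fluor, 30 min; read fluorescence.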

[12] = qHTS assay to identify small molecule phospholipidosis (PLD) inducers (AID 1259344; active = well fitted curve in the direction sought with a large enough effect; an effect the other way counts as inactive or inconclusive)
Method in brief: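 Accumulated phospholipid, stained red by LipidTOX during 24 h compound treatment of HepG2 cells at 37 C, is quantified from images as pit number and intensity, normalised per cell using Hoechst-stained nuclei.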

[13] = qHTS assay to identify small molecule HDAC inhibitors (AID 1259364); note: potency is the fitted concentration of half-maximal effect;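 note: wild-type HCT-116 cells with endogenous class I/II HDAC activity; nearly all actives have a fitted effect of over 45% in size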
Method in brief: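 Cells (HCT-116, wild type) are seeded at 1,500 per well, incubated overnight, treated with compound in DMSO for 2 hr, then developed with HDAC-Glo I/II reagent for 30 min at room temperature.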

[14] = qHTS assay to identify small molecule HDAC inhibitors - cell viability counter screen (AID 1259365)
Method in brief: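 HCT-116 wild-type, overnight attachment; 2hr drug exposure, 37C; CellTiter-Glo luminescent ATP readout after 30min RT.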

[15] = qHTS assay to identify small molecule agonists of the sonic hedgehog signaling (Shh) pathway - cell viability counter screen (AID 1259366); note: nearly all actives have a fitted effect of over 50% in size; note: potency is the fitted concentration of half-maximal effect
Method in brief: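 Compounds in DMSO were pin-transferred onto 3T3 Gli1-Luc cells that had settled 4hr; plates then stood 24hr at 37C and 5% CO2. One hour before the end, CellTiter-Fluor was added and fluorescence recorded.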

[16] = qHTS assay to identify small molecule antagonists of the sonic hedgehog signaling (Shh) pathway - cell viability counter screen (AID 1259367); note: nearly all actives have a fitted effect of over 55% in size; note: potency is the fitted concentration of half-maximal effect
Method in brief: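 CellTiter-Fluor signal in conditioned medium-stimulated 3T3 Gli1-Luc cells, 23 hr compound exposure, 37C.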

[17] = qHTS assay to identify small molecule agonists of the sonic hedgehog signaling (Shh) pathway (AID 1259368; calls by dose curve;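 note: NIH/3T3-derived 3T3Gli1-Luc cells carrying a stable Gli1-driven firefly luciferase reporter; series mostly up to about 92 µM; nearly all actives have a fitted effect of over 15% in size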)
Method in brief: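 Cells of a mouse NIH/3T3 clone stably expressing luciferase under the Gli1 transcriptional response element are exposed to test chemicals for 24 hr at 37 C. Pathway activation is detected as a rise in luminescence.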

[18] = A CellTox Green Cytotoxicity Assay to monitor cytotoxicity in HepG2 cells - 0 hour (AID 1224882); note: nearly all actives have a fitted effect of over 35% in size
Method in brief: as §2

[19] = molecular target: Androgen receptor (Homo sapiens) (UniProt P10275); assay: qHTS assay to identify small molecule antagonists of the androgen receptor (AR) signaling pathway using the MDA cell line in the presence of 0.5 nM R1881 (AID 1259243); note: nearly all actives have a fitted effect of over 50% in size; note: potency is the fitted concentration of half-maximal effect
Method in brief: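 Stably transfected MDA-kb2 cells express luciferase from an MMTV promoter bearing both AR and GR response elements. Compounds plus 0.5 nM R1881 (final) were incubated 16 hr at 37C without CO2, then luminescence measured.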

[20] = molecular target: Estrogen receptor (Homo sapiens) (UniProt P03372); assay: qHTS assay to identify small molecule antagonists of the estrogen receptor alpha (ER-alpha) signaling pathway using the BG1 cell line in the presence of 0.1 nM 17-beta-estradiol (AID 1259244); note: nearly all actives have a fitted effect of over 50% in size; note: potency is the fitted concentration of half-maximal effect
Method in brief: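 Antagonist mode: compounds in DMSO are pinned onto VM7Luc4E2 reporter cells, 0.1 nM final 17beta-estradiol is added, and after 22 h at 37C luciferase luminescence is measured with ONE-Glo.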

Measured: Potency

Androgen receptor (Homo sapiens), sequence (P10275 whole entry, looked up): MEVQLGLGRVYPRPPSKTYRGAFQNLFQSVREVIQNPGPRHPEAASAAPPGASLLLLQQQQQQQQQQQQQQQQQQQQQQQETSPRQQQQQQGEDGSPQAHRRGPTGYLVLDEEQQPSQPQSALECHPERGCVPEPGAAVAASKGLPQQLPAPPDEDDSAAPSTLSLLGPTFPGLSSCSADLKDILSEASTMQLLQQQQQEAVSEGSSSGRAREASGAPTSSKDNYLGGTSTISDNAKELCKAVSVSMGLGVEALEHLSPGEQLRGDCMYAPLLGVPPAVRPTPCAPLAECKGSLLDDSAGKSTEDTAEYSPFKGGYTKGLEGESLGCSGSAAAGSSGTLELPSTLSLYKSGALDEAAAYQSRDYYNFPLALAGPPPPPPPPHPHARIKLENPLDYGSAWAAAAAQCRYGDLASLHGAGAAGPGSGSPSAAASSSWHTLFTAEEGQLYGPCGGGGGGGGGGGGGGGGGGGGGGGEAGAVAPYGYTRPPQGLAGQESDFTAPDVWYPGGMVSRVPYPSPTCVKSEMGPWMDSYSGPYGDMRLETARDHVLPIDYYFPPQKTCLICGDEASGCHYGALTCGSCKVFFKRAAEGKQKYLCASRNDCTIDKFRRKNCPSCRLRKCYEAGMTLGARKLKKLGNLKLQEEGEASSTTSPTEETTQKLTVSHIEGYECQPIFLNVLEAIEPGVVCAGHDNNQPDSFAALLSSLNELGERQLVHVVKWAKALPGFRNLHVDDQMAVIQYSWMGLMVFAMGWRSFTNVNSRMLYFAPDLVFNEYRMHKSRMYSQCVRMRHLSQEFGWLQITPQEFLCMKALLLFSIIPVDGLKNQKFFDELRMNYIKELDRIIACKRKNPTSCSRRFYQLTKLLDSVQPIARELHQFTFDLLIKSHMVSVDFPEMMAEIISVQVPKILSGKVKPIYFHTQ
Estrogen receptor (Homo sapiens), sequence (P03372 whole entry, looked up): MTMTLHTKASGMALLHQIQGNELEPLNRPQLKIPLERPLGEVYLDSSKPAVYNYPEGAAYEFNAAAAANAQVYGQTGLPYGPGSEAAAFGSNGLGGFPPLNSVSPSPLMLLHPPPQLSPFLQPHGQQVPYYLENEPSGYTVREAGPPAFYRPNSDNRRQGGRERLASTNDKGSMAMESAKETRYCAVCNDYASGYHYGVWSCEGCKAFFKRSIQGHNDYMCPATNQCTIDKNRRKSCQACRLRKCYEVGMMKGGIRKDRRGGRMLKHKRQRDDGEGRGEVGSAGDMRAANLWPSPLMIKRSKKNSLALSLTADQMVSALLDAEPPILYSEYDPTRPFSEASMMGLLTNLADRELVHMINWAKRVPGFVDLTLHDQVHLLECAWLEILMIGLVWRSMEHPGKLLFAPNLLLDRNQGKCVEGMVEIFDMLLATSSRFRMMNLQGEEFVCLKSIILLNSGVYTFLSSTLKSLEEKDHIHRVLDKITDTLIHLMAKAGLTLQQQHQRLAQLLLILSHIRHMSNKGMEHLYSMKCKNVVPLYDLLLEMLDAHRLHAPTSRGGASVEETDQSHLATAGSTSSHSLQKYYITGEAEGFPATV

CNC(C)(C)Cc1ccccc1
inactive: [1] | [2] | [3] | [4] | [5] | [6] | [7] | [8] | [9] | [10] | [11] | [12] | [13] | [14] | [15] | [16] | [17]

CCC(OC(C)=O)C(CC(C)NC)(c1ccccc1)c1ccccc1 (stereo not given)
inactive: [18] | [13] | [14] | [17]
active: [1] 62.2 µM | [7] 62.2 µM | [11] 43.6 µM | [19] 27.5 µM | [20] 69.2 µM | [15] 34.7 µM | [16] 61.6 µM

CCC[CH2][Sn]([CH2]CCC)([CH2]CCC)[CH2]CCC
active: [1] 13.8 µM | [2] 15.5 µM | [3] 49 µM | [4] 6.92 µM | [5] 9.77 µM | [6] 11 µM | [7] 24.5 µM | [9] 21.9 µM | [10] 19.3 µM | [15] 13.7 µM | [16] 21.7 µM
inactive: [8] | [13] | [17]

c1ccc(N=NNc2ccccc2)cc1
active: [1] 50.7 µM and 43.6 µM | [6] 50.7 µM | [13] 15.9 µM and 24.3 µM
inactive: [18] | [3] | [5] | [7] | [8] | [9] | [10] | [11] | [20] | [14] | [15] | [16] | [17]

CN
inactive: [1] | [2] | [3] | [4] | [6] | [7] | [8] | [9] | [10] | [11] | [13] | [14] | [15] | [16] | [17]

O=C1C2(Cl)C3(Cl)C4(Cl)C(Cl)(Cl)C5(Cl)C3(Cl)C1(Cl)C5(Cl)C24Cl (stereo not given)
inactive: [8] | [10] | [13] | [14] | [17]
inactive and 65.7 µM (active): [19]
active: [1] 38.3 µM and 52.6 µM | [2] 24.1 µM and 41.8 µM | [3] 34.1 µM and 52.6 µM | [4] 48.2 µM and 46.9 µM | [6] 34.1 µM and 46.9 µM | [7] 42.9 µM and 52.6 µM | [9] 21.5 µM and 41.8 µM | [11] 60.1 µM | [15] 26.9 µM | [16] 37.9 µM and 58.5 µM

[O-][Cl+3]([O-])([O-])O
inactive: [1] | [2] | [3] | [4] | [5] | [6] | [7] | [8] | [10] | [11] | [13] | [14] | [15] | [16] | [17]

CSC(=O)c1c(C(F)F)nc(C(F)(F)F)c(C(=O)SC)c1CC(C)C
inactive: [1] | [18] | [4] | [6] | [7] | [8] | [9] | [10] | [11] | [20] | [13] | [14] | [15] | [16] | [17]

O=[N+]([O-])c1ccccc1-c1ccccc1
inactive: [1] | [2] | [3] | [4] | [6] | [7] | [8] | [10] | [11] | [20] | [13] | [14] | [15] | [16] | [17]

Cc1ccc2cc3c(ccc4ccccc43)c3c2c1CC3
active: [20] 0.546 µM
inactive: [1] | [18] | [3] | [4] | [6] | [8] | [9] | [10] | [11] | [14] | [15] | [16] | [17]

N#Cc1ccc(N(CC(N)=O)CC(F)(F)F)cc1C(F)(F)F
inactive: [1] | [18] | [4] | [6] | [7] | [8] | [9] | [10] | [11] | [20] | [13] | [14] | [15] | [16] | [17]

N#Cc1c[nH]cc1-c1cccc2c1OC(F)(F)O2
inactive: [1] | [18] | [3] | [4] | [7] | [8] | [9] | [10] | [11] | [13] | [14] | [15] | [16] | [17]

CN1C2CCC(C)(C)C1CC(OC(=O)C(O)(c1cccs1)c1cccs1)C2 (stereo not given)
inactive: [1] | [2] | [3] | [4] | [5] | [6] | [7] | [8] | [10] | [11] | [13] | [14] | [16] | [17]

C=CC(=C)C
inactive: [1] | [2] | [3] | [4] | [5] | [6] | [7] | [8] | [10] | [11] | [20] | [13] | [14] | [15] | [16] | [17]

ClC1=C(Cl)[C@]2(Cl)[C@@H]3[C@H]4C[C@H]([C@@H]5O[C@H]45)[C@@H]3[C@@]1(Cl)C2(Cl)Cl
inactive: [1] | [2] | [3] | [4] | [5] | [6] | [7] | [8] | [9] | [10] | [11] | [20] | [12] | [13] | [14] | [17]
active: [16] 68.5 µM

O=C(CCCCl)c1ccc(F)cc1
inactive: [1] | [2] | [3] | [4] | [5] | [6] | [7] | [8] | [9] | [10] | [11] | [13] | [14] | [15] | [16] | [17]
